Screening data: PubChem BioAssay, Sanford-Burnham Center for Chemical Genomics
This is a sample that favours compounds with a hit; in the whole collection about 2.5% have one here.
CRFBP-R2 agonist – agonists of human CRF-binding protein/CRF-R2 receptor complex; activation, % at 13.2 µM; hit rate 0.46% among 350,000; AID 588473; HEK293 CRF-R2/CRF-BP, calcium dye fluorescence (FLIPR); percent of saturating CRF peptide response;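 active = activation of at least 50%, plus an integration ratio under a set limit after plate pattern correction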
H9c2 protect – protects H9c2 cardiomyocytes from peroxide injury | H2O2 injury protection, ATPLite, 2 h | protection from H2O2 cell death, % at 20 µM | hit rate 0.63% among 360,000 | AID 588492;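 active = compounds giving at least 50% protection of heart cells from peroxide-induced death in the single-dose screen, raw or plate-pattern-corrected value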
CRFBP-R2 block – blocks CRF-induced signaling of the CRF-BP/CRF-R2 complex; hit rate 0.59% among 350,000; inhibition, % at 11.8 µM; AID 588475; HEK293 CRF-R2/CRF-BP, CRF-induced calcium fluorescence;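 active = inhibition of the ligand-induced calcium signal above about 50% at the single tested concentration, limit read from the data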
hiPSC survival – enhancers of human iPSC single-cell survival | hit rate 0.044% among 360,000 | hiPSC single-cell survival, ATPlite luminescence; 100% = ROCK inhibitor wells, 0% = DMSO | survival enhancement, % at 20 µM; in the data active = survival enhancement above about 18%;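 also: cells exposed to compounds for 16 hours before the ATP read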
SKN-1 inh – C. elegans SKN-1 inhibition; AID 624304; C. elegans VP596 Pgst-4::GFP/RFP ratio, acrylamide-induced, 24 h; inhibition, % at 21.8 µM; hit rate 0.49% among 360,000;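 active = interference check ratio from 0.5 to 1.5 plus GFP to RFP signal ratio inhibition reaching or exceeding a fixed threshold, cut at about 30% in these data, passing the limit was not always enough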
TAG inh – inhibitors of triacylglycerol accumulation; H9c2 cells, Nile Red lipid (TAG) fluorescence; cells loaded with 200 µM oleic acid; inhibition, % at 12.5 µM; hit rate 0.66% among 230,000; AID 651582;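 active = pattern-corrected inhibition of lipid staining of at least 50% with the nuclear-stain viability signal not falling by more than 50%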
Numbers stand for hits; i = inactive; nt = no result given.

SMILES	CRFBP-R2 agonist	H9c2 protect	CRFBP-R2 block	hiPSC survival	SKN-1 inh	TAG inh
COc1ccc(S(=O)(=O)Nc2c(C)n(C)n(-c3ccccc3)c2=O)cc1C(=O)O	i	i	51.4	i	i	i
NC(=O)c1cc2c3ccccc3ccn2c1-c1ccccc1	i	i	i	i	i	nt
COc1ccc(CN(C)C(=O)CCl)cc1	i	i	i	i	i	i
CCC1(c2ccc(F)cc2)NC(=O)N(CC(=O)c2cc(C)n(C3CC3)c2C)C1=O (stereo unspecified)	66	i	i	i	i	i
Cc1cc(N=NC(=O)c2ccccc2O)c2ccccc2c1O	i	i	50.8	i	i	i
CCN1/C(=C/C=C/c2oc3ccc(-c4ccccc4)cc3[n+]2CC)Oc2ccc(-c3ccccc3)cc21	227	i	i	i	i	i
O=C(NNC(=O)c1ccc(S(=O)(=O)N2CCCCC2)cc1)c1ccccc1	i	i	i	i	i	nt
O=C(NCc1ccccn1)[C@@H]1CCCN1C(=O)[C@@H]1CCCN1	nt	nt	nt	i	i	nt
CNc1ccc(C=C2C=Cc3ccccc32)cc1	i	i	i	i	81.7	i
C=C[C@@]1(C)CC(=O)[C@]2(O)[C@@]3(C)[C@@H](O)CCC(C)(C)[C@@H]3[C@H](OC(C)=O)[C@H](O)[C@@]2(C)O1	i	i	i	i	i	nt
CCN(CC)S(=O)(=O)c1cccc(C(=O)N/N=C/c2ccccn2)c1	i	51.2	i	i	i	i
CN1C(=O)C2(OCC(C)([N+](=O)[O-])CO2)c2ccccc21 (stereo unspecified)	i	i	i	i	i	nt
O=C(c1ccc(Br)o1)N1CCN(c2ccc3nnc(-c4ccccc4)n3n2)CC1	i	81	i	i	i	i
O=c1/c(=C/c2ccc(O)c([N+](=O)[O-])c2)sc2nc3ccccc3n12	i	i	i	i	i	nt
CN(C)c1ccc(/C=C/c2ccc3ccccc3[n+]2C)cc1	i	i	i	i	i	nt
O=C(c1cc(-c2ccncc2)nc2ccc(Br)cc12)N1CCN(Cc2ccc3c(c2)OCO3)CC1	i	66	i	i	i	i
Cc1ccc(C2C(C(=O)c3cccs3)=C(O)C(=O)N2c2nnc(C)s2)cc1 (stereo unspecified)	134	i	i	i	i	i
O=C(CSc1nc(-c2ccco2)cc(C(F)(F)F)n1)NCCCN1CCOCC1	i	i	51	i	i	i
Cc1ccc([C@H]2C(C(=O)O)=CC[C@@H](c3ccc(Cl)cc3)N2S(=O)(=O)c2ccc(C)cc2)cc1	i	i	66	i	i	i
CCc1nc(SCC(=O)NC2CCCC2)c2c(=O)n(C)c(=O)n(C)c2n1	i	i	i	i	i	i
CCOC(=O)c1c(NC(=O)COC(=O)Cc2n[nH]c(=O)c3ccccc23)sc(C(=O)NC)c1C	i	106.0	i	i	i	i
CC(C)(C)OC(=O)NCCCCCNC(=O)c1[nH]cnc1C(=O)Nc1ccc(Cl)cc1	i	65.8	i	i	i	i
COc1cc(/C=C2\CC/C(=C\c3ccc(OCCO)c(OC)c3)C2=O)ccc1OCCO	i	81	i	i	i	i
Cc1nn(CC(=O)N(C)C2(C#N)CCCCC2)c(C)c1[N+](=O)[O-]	110.7	i	i	i	i	i
CN1/C(=C\C(=O)CSc2nnc(NCc3ccccc3)s2)C(C)(C)c2ccccc21	i	i	i	i	45.5	nt
SMILES	CRFBP-R2 agonist	H9c2 protect	CRFBP-R2 block	hiPSC survival	SKN-1 inh	TAG inh
O=C(c1cccc(S(=O)(=O)N2CCOCC2)c1)N(Cc1ccc(F)cc1)Cc1ccco1	i	i	55	i	i	i
O=C(Nc1c2c(nn1-c1ccc(F)cc1)CS(=O)(=O)C2)c1ccc2c(c1)OCO2	i	i	i	i	i	i
O=C(O)CCC(=O)N1CCc2c([nH]c3ccccc23)C1C(F)(F)F (stereo unspecified)	i	i	i	i	i	nt
CCn1cc(C(=O)NCCCOC(C)C)c(=O)c2cc(S(=O)(=O)N3CCCC3)ccc21	i	i	i	i	i	nt
O=C(CSc1nc2ccccc2n1CC(=O)N1CCOCC1)N1CCCC1	i	i	i	i	i	i
COc1ccc(-n2nnnc2C(c2cccc(OC)c2OC)N2CCN(C/C=C/c3ccccc3)CC2)cc1 (stereo unspecified)	nt	i	nt	i	i	nt
Cc1nc2ccccc2n1CC(=O)c1ccc(O)c(O)c1	i	i	i	i	i	i
CC(=O)Nc1cc(C(C)C)c(O)c(C(C)C)c1	i	i	i	i	i	i
CN(C)c1ccc2nc3ccc(=[N+](C)C)cc-3sc2c1	i	i	i	i	37	i
Cc1ccc(C(=O)Nc2cccnc2Cl)cc1Cl	i	i	i	i	i	i
